The panel holds about 79,000 compounds, 15% with a hit somewhere; the sample as a whole holds those more often. A number with no mark means an inactive call. Activity calls are given as the source filed them. No stated cut-off is given here; in the data, active means growth inhibition above about 70%; inactive means the rest.

The nature of test [1]: NCI Yeast Anticancer Drug Screen. Data for the rad50 strain (AID 155).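 Further: 0% = growth of vehicle-only cultures of the same strain.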 As to conditions: S. cerevisiae rad50 strain growth inhibition, active compounds read high. Summed up:
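Yeast carrying a defined DNA repair defect were exposed to test compounds, and growth was compared with vehicle-treated controls to give percent inhibition.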

The nature of test [2]: NCI Yeast Anticancer Drug Screen. Data for the mec2-1 strain (AID 157). The settings on record: S. cerevisiae mec2-1 strain, active compounds read high. Summed up:
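Test agents were screened against the mec2-1 yeast strain, with defined DNA repair or cell cycle alteration. Growth was scored as inhibition against vehicle-only controls.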

Test [3] is described as follows: NCI Yeast Anticancer Drug Screen. Data for the sgs1 mgt1 strain (AID 161).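 Further: 0% = growth of cultures given vehicle only.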 As to conditions: S. cerevisiae sgs1 mgt1 strain, active compounds read high. Summed up:
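Genetically altered yeast, compound exposure, growth inhibition relative to vehicle.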

A short description of test [4]: NCI Yeast Anticancer Drug Screen. Data for the cln2 rad14 strain (AID 165).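 Further: 0% = growth equal to vehicle treated cultures.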 As to conditions: S. cerevisiae cln2 rad14 strain, active compounds read high. Summed up: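 Growth of compound-exposed yeast (cln2 rad14 genotype) measured and expressed as inhibition relative to vehicle.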
Test [5] is described as follows: NCI Yeast Anticancer Drug Screen. Data for the bub3 strain (AID 167). The settings on record: S. cerevisiae bub3 mutant strain, active compounds read high. Summed up:
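Compounds were applied to a genetically altered yeast strain carrying a cell-cycle control defect. Growth inhibition was scored against vehicle-treated controls.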

Test [6] in a line: NCI Yeast Anticancer Drug Screen. Data for the mlh1 rad18 strain (AID 175). As to conditions: S. cerevisiae mlh1 rad18 strain growth inhibition, active compounds read high. Summed up:
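In this whole-cell yeast screen, a strain with altered DNA damage repair is challenged with compound, and its growth is measured against matched vehicle-treated controls.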

The mark [7] stands for this setting: at 5.0 µM (retest, dose inferred, filed as 0.5).
Where [8] appears, read: at 50.0 µM (retest, dose inferred, filed as 5.0).

Turning to `CCC(CC=C(C)C)(CC=C(C)C)c1ccncc1` (tested in a mixture with another compound), the growth inhibition in test [1] (setting [7]) is -7%; in test [1] (setting [8]), 84% (active); in test [1] (at 50.0 µM), 97.8% (active); in test [2] (setting [7]), -8%; in test [2] (setting [8]), 76% (active); in test [2] (at 50.0 µM), 99% (active). The growth inhibition in test [3] (setting [7]) is 1%; in test [3] (setting [8]) it was 80% (active); in test [3] (at 50.0 µM) it was 98.9% (active); in test [4] (setting [7]) it was -5%; in test [4] (setting [8]), 50%; in test [4] (at 50.0 µM) it was 70.5% (active). For the same compound, the growth inhibition was 1% in test [5] (setting [7]); 76% (active) in test [5] (setting [8]); 93.2% (active) in test [5] (at 50.0 µM); -4% in test [6] (setting [7]); 74% (active) in test [6] (setting [8]); 96.2% (active) in test [6] (at 50.0 µM).

As for `CCN(CC)CCCNc1nc(NCCCN(CC)CC)c2nc(-c3ccccc3)c(-c3ccccc3)nc2n1`, the growth inhibition in test [1] (setting [7]) is -3%; in test [1] (setting [8]), 93% (active); in test [1] (at 50.0 µM) it was 66.5%; in test [2] (setting [7]), 2%; in test [2] (setting [8]), 93% (active); in test [2] (at 50.0 µM) it was 61.4%. Further, the growth inhibition was -2% in test [3] (setting [7]); 94% (active) in test [3] (setting [8]); 63.8% in test [3] (at 50.0 µM); 0% in test [4] (setting [7]); 47% in test [4] (setting [8]); 77.4% (active) in test [4] (at 50.0 µM). The growth inhibition is -4% in test [5] (setting [7]); 92% (active) in test [5] (setting [8]); 56.1% in test [5] (at 50.0 µM); -6% in test [6] (setting [7]); 94% (active) in test [6] (setting [8]); 98.5% (active) in test [6] (at 50.0 µM).

As for `CCC(C)(C)c1ccc(OCCO)c([N+](=O)[O-])c1`, the growth inhibition in test [1] (setting [7]) is 10%; in test [1] (setting [8]) it was 70% (active); in test [1] (at 50.0 µM), 77.3% (active); in test [2] (setting [7]) it was 8%; in test [2] (setting [8]), 71% (active); in test [2] (at 50.0 µM), 0.1%. For the same compound, the growth inhibition in test [3] (setting [7]) was 15%; in test [3] (setting [8]), 92% (active); in test [3] (at 50.0 µM) it was 74% (active); in test [4] (setting [7]), 13%; in test [4] (setting [8]), 64%; in test [4] (at 50.0 µM), 25.9%. The growth inhibition in test [5] (setting [7]) was 19%; in test [5] (setting [8]) it was 88% (active); in test [5] (at 50.0 µM) it was 72.4% (active); in test [6] (setting [7]) it was 29%; in test [6] (setting [8]), 90% (active); in test [6] (at 50.0 µM), 56.9%.

`O=S(=O)(NC(=S)Nc1ccccc1)c1ccc(Br)cc1`: the growth inhibition was -4% in test [1] (setting [7]); 24% in test [1] (setting [8]); 42.9% in test [1] (at 50.0 µM); -3% in test [2] (setting [7]); 50% in test [2] (setting [8]); 47.1% in test [2] (at 50.0 µM). Besides, the growth inhibition in test [3] (setting [7]) is 7%; in test [3] (setting [8]), 53%; in test [3] (at 50.0 µM), 37.5%; in test [4] (setting [7]), -1%; in test [4] (setting [8]), 2%; in test [4] (at 50.0 µM), 79.5% (active). Moreover, the growth inhibition in test [5] (setting [7]) was -3%; in test [5] (setting [8]), 42%; in test [5] (at 50.0 µM) it was 67.8%; in test [6] (setting [7]) it was 21%; in test [6] (setting [8]), 68%; in test [6] (at 50.0 µM), 65.8%.

On to `CCOC(=O)C(/C=N\C(=S)Nc1c(CC)cccc1C(C)(C)C)=C(/O)c1ccccc1`, for which the growth inhibition in test [1] (setting [7]) was 7%; in test [1] (setting [8]), 61%; in test [1] (at 50.0 µM), 51.5%; in test [2] (setting [7]) it was 0%; in test [2] (setting [8]), 46%; in test [2] (at 50.0 µM), 49%. The growth inhibition in test [3] (setting [7]) is 17%; in test [3] (setting [8]), 35%; in test [3] (at 50.0 µM) it was 64.5%; in test [4] (setting [7]) it was -13%; in test [4] (setting [8]) it was 43%; in test [4] (at 50.0 µM), 67.2%. Moreover, the growth inhibition in test [5] (setting [7]) was -8%; in test [5] (setting [8]), 73% (active); in test [5] (at 50.0 µM), 55.6%; in test [6] (setting [7]), 4%; in test [6] (setting [8]), 48%; in test [6] (at 50.0 µM), 63%.

On to `Cc1ccc(Nc2nc3c(s2)C(=O)c2ccccc2C3=O)c(C)c1`, for which the growth inhibition in test [1] (setting [7]) is 28%; in test [1] (setting [8]) it was 99% (active); in test [1] (at 50.0 µM), 98.7% (active); in test [2] (setting [7]) it was 33%; in test [2] (setting [8]), 99% (active); in test [2] (at 50.0 µM), 99.5% (active). The growth inhibition in test [3] (setting [7]) was 18%; in test [3] (setting [8]) it was 99% (active); in test [3] (at 50.0 µM), 99.2% (active); in test [4] (setting [7]) it was 7%; in test [4] (setting [8]) it was 98% (active); in test [4] (at 50.0 µM), 98.9% (active). Moreover, the growth inhibition in test [5] (setting [7]) was 50%; in test [5] (setting [8]), 99% (active); in test [5] (at 50.0 µM) it was 99.5% (active); in test [6] (setting [7]), 30%; in test [6] (setting [8]), 98% (active); in test [6] (at 50.0 µM), 97.8% (active).

For the compound `N#CC1C(=O)NC(=O)CC1c1ccccc1` (configuration not stated), the growth inhibition is 10% in test [1] (setting [7]); 99% (active) in test [1] (setting [8]); 99.2% (active) in test [1] (at 50.0 µM); -10% in test [2] (setting [7]); 99% (active) in test [2] (setting [8]); 99.2% (active) in test [2] (at 50.0 µM). The growth inhibition in test [3] (setting [7]) is 10%; in test [3] (setting [8]), 99% (active); in test [3] (at 50.0 µM) it was 99% (active); in test [4] (setting [7]) it was 10%; in test [4] (setting [8]) it was 99% (active); in test [4] (at 50.0 µM), 99.3% (active). The growth inhibition was 0% in test [5] (setting [7]); 99% (active) in test [5] (setting [8]); 99.3% (active) in test [5] (at 50.0 µM); 13% in test [6] (setting [7]); 99% (active) in test [6] (setting [8]); 99.2% (active) in test [6] (at 50.0 µM).

On to `CCCCCCCCCCCCSC1=C(N)C(=O)c2ccccc2C1=O`, for which the growth inhibition in test [1] (setting [7]) is 3%; in test [1] (setting [8]), 2%; in test [1] (at 50.0 µM) it was 8.35%; in test [2] (setting [7]), 0%; in test [2] (setting [8]), 3%; in test [2] (at 50.0 µM), 11.1%. Further, the growth inhibition in test [3] (setting [7]) is 8%; in test [3] (setting [8]), -5%; in test [3] (at 50.0 µM), -9.05%; in test [4] (setting [7]) it was -3%; in test [4] (setting [8]) it was 0%; in test [4] (at 50.0 µM) it was 32.3%. In addition, the growth inhibition in test [5] (setting [7]) is -1%; in test [5] (setting [8]) it was -1%; in test [5] (at 50.0 µM), 11.3%; in test [6] (setting [7]), 0%; in test [6] (setting [8]) it was 5%; in test [6] (at 50.0 µM) it was 53%.

As for `COc1ccc2nc3cc(Cl)ccc3c(NCCCCN(C)C)c2c1`, the growth inhibition was -2% in test [1] (setting [7]); 21% in test [1] (setting [8]); 40.7% in test [1] (at 50.0 µM); 1% in test [2] (setting [7]); 18% in test [2] (setting [8]); 35.8% in test [2] (at 50.0 µM). The growth inhibition in test [3] (setting [7]) is -5%; in test [3] (setting [8]), 30%; in test [3] (at 50.0 µM), 37.5%; in test [4] (setting [7]), 5%; in test [4] (setting [8]), 21%; in test [4] (at 50.0 µM), 89.2% (active). For the same compound, the growth inhibition in test [5] (setting [7]) was -3%; in test [5] (setting [8]) it was 18%; in test [5] (at 50.0 µM) it was 39.6%; in test [6] (setting [7]) it was 0%; in test [6] (setting [8]), 21%; in test [6] (at 50.0 µM) it was 31.5%.

For the origin of these results see PubChem BioAssay (NCI).
